In PubChem BioAssay AID493170 (National Center for Advancing Translational Sciences (NCATS), 2011):
Results filed as inconclusive are left out. A number with no mark means an inactive call. The source made the active and inactive calls. The call rests on the fitted dose curve; in most records, active means well fitted inhibition curve with a large enough effect; inconclusive means small, poorly fitted or top-dose-only effect, or effect the other way; inactive means flat fitted curve, though single readings scatter.

biological target: Ubiquitin carboxyl-terminal hydrolase 2 (Homo sapiens) (UniProt O75604); experiment: Ub-rhodamine 110 based assay for inhibitors Ubiquitin-specific Protease USP2a; conditions: USP2a Ub-rhodamine110 cleavage, fluorescence; series mostly up to 38.3 µM; activity change, negative = inhibition: at the top concentration; further: nearly all actives have a fitted effect of over 50% in size
Sequence (O75604 whole entry, looked up): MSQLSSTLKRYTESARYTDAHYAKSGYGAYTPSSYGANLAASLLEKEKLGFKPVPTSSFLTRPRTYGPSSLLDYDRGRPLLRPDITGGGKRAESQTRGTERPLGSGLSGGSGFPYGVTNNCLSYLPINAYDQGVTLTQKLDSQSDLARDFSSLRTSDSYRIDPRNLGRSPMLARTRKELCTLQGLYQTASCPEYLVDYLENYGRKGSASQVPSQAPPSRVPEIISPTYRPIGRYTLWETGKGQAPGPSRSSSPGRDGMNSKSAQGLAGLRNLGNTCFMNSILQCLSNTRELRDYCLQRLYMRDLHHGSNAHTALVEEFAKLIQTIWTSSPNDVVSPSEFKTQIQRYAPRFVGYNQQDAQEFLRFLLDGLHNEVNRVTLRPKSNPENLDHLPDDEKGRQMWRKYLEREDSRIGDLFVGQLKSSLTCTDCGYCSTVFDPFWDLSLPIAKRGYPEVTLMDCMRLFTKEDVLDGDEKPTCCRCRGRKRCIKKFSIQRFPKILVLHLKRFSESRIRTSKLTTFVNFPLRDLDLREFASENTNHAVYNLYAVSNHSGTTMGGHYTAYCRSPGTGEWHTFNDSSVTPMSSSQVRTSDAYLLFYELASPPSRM
Method in brief: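 5 nM USP2a preincubated with compounds for 30 min at RT in 20 mM Tris-HCl pH 8.0, 2 mM CaCl2, 2 mM beta-mercaptoethanol, 0.05% CHAPS. Cleavage of 150 nM Ub-rhodamine 110 read kinetically (Ex 485/Em 531) for 7 min.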
On the % scale 0 is the no-effect control and ±100 the full control effect; potency means the concentration at half of the fitted maximal effect.

Structure (SMILES) | activity change, negative = inhibition | Potency
CC(C)(C)C1CCC(=NNC(=O)CN(c2ccccc2)S(C)(=O)=O)CC1 (centres undefined) | -13.3% | –
CCCCOC1(c2ccccc2)NC(=S)NN=C1c1ccccc1 (centres undefined) | -3.04% | –
CCOc1cc(/C=C/c2nc3cc(C)c(C)cc3s2)ccc1OCC(=O)N1CCOCC1 | -17% | –
COc1cc(-c2nc(-c3ccc4c(c3)-c3ccccc3S4(=O)=O)c(-c3ccccc3)[nH]2)cc(OC)c1O | -23% | –
Cc1cccc(NC(=S)NCc2ccc3c(c2)cc(C)n3C)c1C | -9.94% | –
O=C(/C=C1\NC2(CCCC2)Cc2ccccc21)C(=O)N/N=C/c1ccc(O)c(O)c1 | – | 7.94 µM (active)
CCC(=O)c1ccc(OCC(=O)NC2CCN(Cc3ccccc3)CC2)cc1 | -5.4% | –
COc1cc2c(C(=O)N3CCN(c4cccc(Cl)c4)CC3)cn(CC(C)C)c(=O)c2cc1OC | 2.04% | –
CSC1=NCCN1C(=O)Cc1ccc(F)cc1 | 6.29% | –
O=C(O)C1Nc2c(O)cc(Cl)c([N+](=O)[O-])c2C2C=CCC12 (centres undefined) | – | 3.98 µM (active)
COC(=O)CC1Oc2ccc(C)cc2NC1=O (centres undefined) | -1.3% | –
Cc1cc(Cl)ccc1NC(=S)NCCCN1CCCC1=O | 3.42% | –
O=C(Nn1c(SCc2ccc([N+](=O)[O-])cc2)nc2ccccc2c1=O)c1ccc(F)cc1 | – | 10 µM (active)
COC(=O)c1nnn(-c2nonc2N)c1CSc1ccccn1 | -6.42% | –
O=C(COc1ccccc1)NCc1nnc(SCC(=O)Nc2nccs2)n1-c1ccccc1 | 6.68% | –
CCN(Cc1ccncc1)C(=O)c1cccs1 | -7.04% | –
CCCC(=O)Nc1ccc(N2CCN(C(=O)c3cc4ccccc4o3)CC2)cc1 | -17.7% | –
O=C(O)CN1C(=O)/C(=C\c2ccccc2OCc2ccc(Cl)cc2Cl)SC1=S | – | 10 µM (active)
CCCSCCCNC(=O)CC1Oc2ccccc2NC1=O (centres undefined) | -16.1% | –
COC1=CCC2([N+](=O)[O-])CN(CCO)CC1([N+](=O)[O-])C2 (centres undefined) | 3.44% | –

Structure (SMILES) | activity change, negative = inhibition | Potency
C#CCOCCOCCOCCNc1nc(N2CCN(C(=O)CCCCCCCCCCNC(=O)[C@@H](CCC(=O)O)n3cc(CCCCCN)nn3)CC2)nc(N2CCN(C(=O)CCCCCCCCCCNC(=O)[C@H]([C@@H](C)CC)n3cc(CCCCCN)nn3)CC2)n1 | -29.6% | –
Cc1ccc(S(=O)(=O)N2[C@@H](c3ccccc3F)C(C(=O)O)=CC[C@H]2c2ccc(Cl)c(Cl)c2)cc1 | – | 11.2 µM (active)
C=CCn1c(NCc2cc(C)ccc2O)nc2ccccc21 | -5.84% | –
COc1ccc(-c2csc(N3CCN(C(=O)c4ccco4)CC3)n2)cc1 | -9.11% | –
C=C(C)COc1ccc(-c2[nH]ncc2Oc2ccccc2OCC)c(O)c1 | -15% | –
Cc1ccc(C)n1-c1cc(S(=O)(=O)N2CCOCC2)ccc1N1CCCC1 | -24.9% | –
O=C(/C=C/c1ccc(O)c(O)c1)c1ccc(S(=O)(=O)N2CCCCCC2)cc1 | – | 3.98 µM (active)
Cc1ccccc1OCCn1nc(C(=O)O)c2ccccc2c1=O | -3.18% | –
Cc1onc(-c2ccccc2)c1C(=O)N1CCN(C)CC1 | -5.26% | –
CNc1nc(OCCNC(=O)Nc2ccccc2)nc(N2CCOCC2)n1 | -8.3% | –
O=C(CCc1nc(-c2ccccc2F)no1)NC1CCCCCC1 | 1.03% | –
COC(=O)c1c(O)c2c([nH]c1=O)CCCC2 | 0.864% | –
CC1CCN(CC(O)COc2cccc(F)c2)CC1 (centres undefined) | -2.9% | –
COc1ccc(NC(=O)c2cc(-c3ccco3)nc3ccccc23)cc1S(=O)(=O)N1CCOCC1 | – | 4.47 µM (active)
Cc1ccc(O)c(CC(C)C)n1 | -3.99% | –
CCOC(=O)C1CCN(CC(O)COc2ccc(C(C)(C)C)cc2)CC1 (centres undefined) | 2.76% | –
O=C1N=c2ccccc2=C1c1sc(Nc2ccc(O)cc2)nc1O | – | 7.94 µM (active)
CC(C)(C)NC(=O)CSc1nc(O)cc(=O)n1-c1ccccc1F | -5.04% | –
CCN(CC(=O)Nc1ccc(NC(C)=O)cc1)C(=O)c1ccc(N2CCC(C)CC2)c([N+](=O)[O-])c1 | -22% | –
